Test results from PubChem BioAssay (NCI).
Compounds without any hit were thinned out: in the full panel of roughly 83,000, 20% have a hit.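 Cells were grown in 96-well plates and exposed to the test compound at a single concentration for 48 hours; results are reported as percent growth, with values below 10 considered active.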 The source made the active and inactive calls.

Assays:
Assay in all cases: NCI-60 one-dose screen, 48 h (100 = growth as untreated, 0 = no growth, -100 = all killed)
Conditions in all cases: 10 µM unless noted
[1] = tested on: DU-145 prostate
[2] = tested on: K-562 leukemia
[3] = tested on: MALME-3M melanoma
[4] = tested on: MDA-MB-231 breast
[5] = tested on: RXF 393 renal
[6] = tested on: SF-268 CNS
[7] = tested on: SF-295 CNS
[8] = tested on: SF-539 CNS
[9] = tested on: UACC-257 melanoma
[10] = tested on: M14 melanoma
[11] = tested on: HCT-15 colon
[12] = tested on: HT29 colon
[13] = tested on: SNB-75 CNS
[14] = tested on: SNB-19 CNS
[15] = tested on: U251 CNS
[16] = tested on: PC-3 prostate
[17] = tested on: SK-MEL-5 melanoma
[18] = tested on: UACC-62 melanoma
[19] = tested on: LOX IMVI melanoma
[20] = tested on: SK-MEL-28 melanoma

Measured: growth

CO[C@@H]1[C@H](N(C)C(=O)c2ccccc2)C[C@@H]2O[C@]1(C)n1c3ccccc3c3c4c(c5c6ccccc6n2c5c31)C(=O)NC4=O
inactive: [1] 50.1% | [2] 52.4% | [3] 38.5% | [4] 41.7% | [6] 48.2% | [7] 42.5% | [8] 13.6% | [9] 61.5% | [10] 37.1% | [11] 25% | [12] 42.8% | [14] 63.6% | [15] 44.3% | [16] 26.3% | [17] 40% | [18] 34.1% | [19] 31.4% | [20] 83.1%
active: [5] -37.8% | [13] -14.8%

CN(C)CCCn1c2c(c3ccc(-c4ccn[nH]4)cc3c1=O)C(=O)c1ccccc1-2
inactive: [2] 24.5% | [3] 39.7% | [4] 71.1% | [5] 68.3% | [6] 44.6% | [8] 46.4% | [9] 70.3% | [10] 48% | [11] 10.9% | [12] 15.5% | [13] 53.1% | [14] 22.7% | [15] 16.9% | [16] 52.3% | [17] 31.5% | [18] 50.3% | [19] 15% | [20] 89.8%
active: [1] 4.84% | [7] 1.34%

C[C@H]1[C@H](C)CC[C@]2(CO)CC[C@]3(C)C(=CC[C@@H]4[C@@]5(C)CCCNC(C)(C)[C@@H]5CC[C@]43C)[C@H]12
inactive: [17] 22.5%
active: [1] -17.4% | [2] -49.1% | [3] -71.9% | [4] -54.8% | [5] -27.9% | [6] 5.71% | [7] -64.6% | [8] -36.5% | [9] -36.9% | [10] -73.2% | [11] 6.84% | [12] -75.4% | [13] 9.21% | [14] -64.9% | [15] -83.3% | [16] -43.2% | [18] -72.3% | [19] -94.9% | [20] -84.9%

O=C(Nc1ccc(Nc2ncccn2)cc1)NC1C=c2ccccc2=CC1 (stereo not given)
inactive: [1] 109% | [2] 89.1% | [3] 114% | [4] 91.3% | [5] 89.9% | [6] 98.5% | [7] 100% | [8] 100% | [9] 94.9% | [10] 111% | [11] 102% | [12] 103% | [13] 91.8% | [14] 103% | [15] 99% | [16] 108% | [17] 99.7% | [18] 92.9% | [19] 108% | [20] 107%

BrC(Br)(Br)c1cnc2ccccc2n1
inactive: [4] 46% | [6] 54.5% | [7] 74.3% | [8] 27.2% | [9] 39.9% | [10] 42.9% | [11] 31.7% | [13] 102% | [14] 67.9% | [15] 50.3% | [16] 62.3% | [17] 73.9% | [18] 61.4% | [19] 30.6% | [20] 53.5%
active: [1] 4.36% | [2] 1.19% | [3] -10.4% | [5] -31.5% | [12] -65.1%

CC(Oc1ccc(C(=O)NS(=O)(=O)C(C)(C)C)cc1C(F)(F)F)c1ccc(Oc2ccccc2)cn1 (stereo not given)
inactive: [1] 97% | [2] 34.7% | [3] 59.4% | [4] 81% | [5] 65.8% | [6] 67.8% | [7] 55.9% | [8] 76% | [9] 78.9% | [10] 57.3% | [11] 41.5% | [12] 59.5% | [13] 48.1% | [14] 63.8% | [15] 58.1% | [16] 93.8% | [17] 45.1% | [18] 36.7% | [19] 60.1% | [20] 61%

CCNNC(=O)[C@@H]1[C@H](c2cc(OC)c(OC)c(OC)c2)c2cc3c(cc2[C@H](O)[C@H]1CO)OCO3
active: [1] -24% | [7] 9.93% | [8] -10.9% | [10] -19.5% | [11] 5.4% | [12] -10% | [17] -38.8%
inactive: [2] 13.7% | [3] 56.3% | [4] 39.6% | [5] 15.3% | [6] 31.1% | [9] 53% | [13] 30.3% | [14] 35.6% | [15] 12.7% | [16] 12.5% | [18] 50% | [19] 14.4% | [20] 55%

N#CSCC1CC(O)(c2ccccc2)C(c2ccccc2)C(c2ccc(F)cc2)O1 (stereo not given)
inactive: [2] 12.6% | [5] 25.9% | [6] 29.9% | [7] 52.9% | [8] 40.5% | [9] 60.1% | [11] 42.6% | [13] 62.6% | [14] 76.8% | [15] 32.4% | [16] 15.9% | [17] 57.3% | [18] 41.2%
active: [1] -4.17% | [3] -10.9% | [4] -4.68% | [10] -2.19% | [12] 0.506% | [19] -1.61% | [20] -15.5%

N#CC1=C(N)Oc2c(ccc3ccccc23)C1c1ccc([N+](=O)[O-])cc1 (stereo not given)
inactive: [1] 89.6% | [2] 21.4% | [3] 84.3% | [4] 61.4% | [5] 101% | [6] 79.6% | [7] 75.6% | [8] 87.8% | [9] 94.7% | [10] 67.8% | [11] 41.5% | [12] 90.3% | [13] 44.8% | [14] 87.8% | [15] 89.8% | [16] 65.4% | [17] 86% | [18] 65.6% | [19] 59.1% | [20] 89.3%

CCc1c(Nc2ccc(C)cc2)[nH]c(N)nc1=S
inactive: [1] 104% | [2] 115% | [3] 103% | [4] 98.8% | [5] 113% | [6] 103% | [7] 96.2% | [8] 103% | [9] 104% | [10] 98.7% | [11] 99.7% | [12] 103% | [13] 93.5% | [14] 98.3% | [15] 97% | [16] 107% | [17] 101% | [18] 93.8% | [19] 105% | [20] 104%

CCOc1ccc(/C=N/Nc2cc(C)nc3ccc(Cl)cc23)cc1
active: [2] -38.7% | [3] -38.9% | [5] 0.829% | [7] -64.6% | [10] -39.6% | [11] -0.545% | [15] 8.99% | [19] -85.6%
inactive: [1] 44.4% | [4] 43% | [6] 75.2% | [8] 83.6% | [9] 69.5% | [12] 26.9% | [13] 101% | [14] 76.1% | [16] 71.2% | [17] 66.2% | [18] 68.2% | [20] 28.2%

O=CNc1cc(Cl)cc(Cl)c1
inactive: [1] 109% | [2] 97.5% | [3] 103% | [4] 85.6% | [5] 113% | [6] 106% | [7] 102% | [8] 100% | [9] 97.4% | [10] 103% | [11] 103% | [12] 101% | [13] 104% | [14] 99.7% | [15] 102% | [16] 96.1% | [17] 102% | [18] 96.1% | [19] 108% | [20] 103%

CCCCCCC/C=C/[C@H]1O[C@]2(O)C(=O)C=C3C[C@@H](O[C@@H]4O[C@H](CO)[C@@H](O)C(O)[C@@H]4O)C[C@@H]3[C@H]2C=C1C (stereo not given in full)
inactive: [1] 20.6% | [6] 21.8% | [7] 37.5% | [13] 48.4% | [14] 13%
active: [2] -5.09% | [3] 1.95% | [4] -8.64% | [5] -80.3% | [8] -43.7% | [9] -7.54% | [10] -23.6% | [11] -25% | [12] -12.2% | [15] -60.5% | [16] -26.8% | [17] 6.77% | [18] -52.4% | [19] -76.1% | [20] -26%

Cc1[nH]n(-c2cccc(Cl)c2)c(=O)c1/C=C1\C=Nc2ccc(Br)cc21
inactive: [1] 36.2% | [2] 64% | [3] 12.6% | [4] 17.4% | [6] 51.1% | [7] 31.3% | [8] 42.2% | [9] 75.1% | [10] 54.3% | [11] 59.2% | [12] 11.1% | [14] 78.1% | [16] 31.2% | [17] 60.4% | [18] 37.4% | [20] 71.2%
active: [5] -44.4% | [13] -13.5% | [15] 7.54% | [19] 4.2%

C=C1C(=O)O[C@H]2[C@H]1CC/C(COC(=O)CCCc1c[nH]c3ccccc13)=C\CC[C@@]1(C)O[C@@H]21
active: [2] -9.04% | [11] 7.56% | [19] -3.89%
inactive: [1] 49.6% | [3] 86.4% | [4] 35.4% | [5] 32.7% | [6] 60.8% | [7] 82% | [8] 41.7% | [9] 64.1% | [10] 53.1% | [12] 21.7% | [13] 76.4% | [14] 71.2% | [15] 56.4% | [16] 50.7% | [17] 71.5% | [18] 70.1% | [20] 92.6%
